Most compounds without a hit are left out; they make up all but 2.2% or so of the library.
TROY NFkB inh: blocks TROY-dependent signaling in reporter cells | 360,000 tested, 0.98% active | inhibition, % at 10 µM | Q293 LMP1-TROYcd NF-kB luciferase reporter, 4 h | AID 1347056;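 active means compounds whose plate-normalised and pattern-corrected inhibition of the luciferase reporter signal at the single screening dose is 50% or more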
HSP90 inh: inhibitors of HSP90 luciferase refolding in rabbit reticulocyte lysate. luciferase refolding luminescence, 3 h. inhibition, % at 5.6 µM. 290,000 tested, 0.91% active. AID 1789;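 active means inhibition above the screen-wide mean plus 3 SD, computed separately per campaign, cut at about 16% in these data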;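 further: 0% = DMSO wells and 100% = 60 µM geldanamycin wells; inhibitors lower the luminescence because luciferase stays unfolded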
TWEAK-Fn14 inh: inhibitors of TWEAK-Fn14 interaction signaling | 360,000 tested, 2% active | inhibition, % at 10 µM | TWEAK-stimulated Fn14 reporter cells, luciferase luminescence, 8 h; in the data active means inhibition above about 50%
LGR2 inh: Drosophila LGR2 receptor signaling inhibition | inhibition, % at 9.99 µM | 380,000 tested, 0.35% active | HEK293 LGR2, CRE-luciferase, bursicon-stimulated, 4 h | AID 720647;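 active means drop in luminescence signal, shown as inhibition above about 50% in the replicate tests, limit read from the data, passing the limit was not always enough; inconclusive means probably only some replicates passing the limit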;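 further: agonist challenge used bursicon conditioned medium at about half maximal strength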
HSP90 confirm: HSP90 inhibition, confirmation assay; shares compounds with HSP90 inh; rabbit reticulocyte lysate, luciferase refolding luminescence, 3 h; inhibition, % at 5.9 µM; 2,300 tested, 64% active; in the data active means inhibition above about 18%;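 further: 0% = vehicle wells and 100% = reference inhibitor wells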
FLuc counter: blocks native firefly luciferase in HSP90 counter-screen; inhibition, % at 5.9 µM; purified native firefly luciferase, luminescence; 2,300 tested, 48% active; shares compounds with HSP90 inh;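 active means inhibition above the mean inhibition of all tested sample wells plus 3 SD, cut at about 10% in these data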;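 further: 0% = DMSO with luciferase and 100% = wells lacking luciferase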
Target sequence (P08659 whole entry, looked up): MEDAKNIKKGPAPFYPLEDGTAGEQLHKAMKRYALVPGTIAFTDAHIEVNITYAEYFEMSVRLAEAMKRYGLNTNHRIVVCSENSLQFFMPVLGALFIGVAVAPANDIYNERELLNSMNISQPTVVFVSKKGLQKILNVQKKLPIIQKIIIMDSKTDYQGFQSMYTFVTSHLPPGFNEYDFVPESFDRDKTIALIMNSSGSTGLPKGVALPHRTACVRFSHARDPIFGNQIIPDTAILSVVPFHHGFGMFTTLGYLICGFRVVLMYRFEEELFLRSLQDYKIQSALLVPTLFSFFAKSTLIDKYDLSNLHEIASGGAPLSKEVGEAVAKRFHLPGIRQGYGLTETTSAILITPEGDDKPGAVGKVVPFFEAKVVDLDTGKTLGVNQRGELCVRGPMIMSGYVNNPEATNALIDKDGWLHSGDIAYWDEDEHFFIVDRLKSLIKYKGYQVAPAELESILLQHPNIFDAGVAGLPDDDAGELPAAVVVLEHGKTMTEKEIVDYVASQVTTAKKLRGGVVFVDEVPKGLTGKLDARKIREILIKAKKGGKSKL
Starred values were filed as active, the others as inactive; ? = inconclusive; / = no result given.

SMILES | TROY NFkB inh | HSP90 inh | TWEAK-Fn14 inh | LGR2 inh | HSP90 confirm | FLuc counter
COc1ccc2c3c([nH]c2c1)[C@@H](CO)N(S(C)(=O)=O)CC31CN(C(=O)Nc2ccccc2)C1 | / | / | / | 1 | / | /
O=C(N[C@@H]1CC[C@@H](CCNC(=O)c2cnccn2)O[C@H]1CO)c1ccc2c(c1)OCO2 | / | / | / | -11 | / | /
C[C@@H]1CCCCO[C@@H](CN(C)S(=O)(=O)c2ccc(Cl)cc2)[C@H](C)CN([C@H](C)CO)C(=O)c2cc(NC(=O)Cc3ccccc3)ccc2O1 | / | / | / | 9 | / | /
CCOc1ccc(OCc2cccc(C(=O)N3CCCC3)c2)cc1 | -61 | 21* | -6 | -32 | 30* | 26*
O=C(CN1C(=O)c2ccccc2S1(=O)=O)c1ccc2c(c1)OCCCO2 | 81* | 80* | 102* | 93* | 82* | -19
C[C@H](CO)N1C[C@H](C)[C@H](CN(C)CC2CC2)Oc2ccc(NS(=O)(=O)c3cn(C)cn3)cc2CC1=O | / | / | / | 14 | / | /
O=c1c2sc(-c3ccccc3)cc2nc2n1CCC2 | 22 | 24* | 74* | / | 48* | 32*
O=C(O)c1cccc(COc2ccc3c(c2)CCC3)c1 | -89 | 83* | 12 | 101* | 95* | 93*
CCOc1ccc(NC(=O)c2cc(F)c(F)cc2Cl)cc1OCC | 6 | 24* | 5 | -15 | 4 | -2
CCN(C=NC1=NN(c2cccc(C(F)(F)F)c2)CC1)CC | -15 | 22* | -35 | -30 | -1 | -11
COc1ccccc1C(=O)N(Cc1ccccc1)c1ccc(C)cc1 | 3 | 57* | -4 | -5 | -7 | -11
O=C(COc1ccc2ccccc2c1)Nc1nccs1 | -28 | 23* | 75* | 73* | 54* | 49*
O=C(c1cc2ccccc2c(=O)o1)N1CCCc2ccccc21 | -10 | -2 | -21 | / | / | /
Cc1cc(N2CCOCC2)ccc1/C=C1\SC(=O)N(C(C)C)C1=O | 26 | 5 | 49 | / | / | /
O=C(O)c1ccc(NS(=O)(=O)c2ccc3c(c2)C(=O)c2ccccc2C3=O)cc1 | -5 | 28* | 8 | 7 | 2 | -7
O=C(O)c1ccc(N/N=C/C(Br)=C/c2ccccc2)cc1 | -6 | 24* | 34 | -82 | 50* | 35*
Cc1ccc(C)c(Nc2nc(N)c3ccccc3n2)c1 | 48 | 17* | 14 | -74 | 23* | 1
Cc1ccc(O)c(Nc2c3ccccc3nc3ccccc23)c1 | 1 | 39* | -9 | -11 | 4 | -4
CC(C)(C)c1ccc(C(=O)Nc2ccc(C=C(C#N)C#N)cc2)cc1 | -5 | 39* | -2 | -69 | 45* | -16
CCOC(=O)C1CCN(CC(=O)Nc2c(C(=O)OC)[nH]c3cccc(Cl)c23)CC1 | 7 | -2 | -1 | / | / | /
O=C(NCCc1ccncc1)[C@@H]1[C@@H](CO)[C@@H]2Cn3c(ccc(-c4ccccc4)c3=O)[C@H]1N2 | / | / | / | -5 | / | /
Cc1ccc(-c2nc3cc(NC(=O)C(C)C)ccc3o2)cc1C | 80* | 34* | 86* | / | 53* | 54*
COc1cccc(CN2[C@H](CO)[C@H](c3ccccc3)C23CN(C(=O)C2CCCCC2)C3)c1 | / | / | / | -11 | / | /
Cc1cc(=O)n(-c2ccc(O)cc2)[nH]1 | -4 | 18* | 10 | / | -2 | -4
CO[C@H]1CN(C)C(=O)c2cc(NC(C)=O)ccc2OC[C@@H](C)N(Cc2ccccc2F)C[C@H]1C | / | / | / | -28 | / | /
SMILES | TROY NFkB inh | HSP90 inh | TWEAK-Fn14 inh | LGR2 inh | HSP90 confirm | FLuc counter
C[C@H](CO)N1C[C@H](C)[C@H](CN(C)S(=O)(=O)c2ccc(Cl)cc2)OCCCC[C@H](C)Oc2ccc(NC(=O)Nc3cccc4ccccc34)cc2C1=O | / | / | / | 4 | / | /
Cc1[nH]c2ccccc2c1C(c1ccccn1)N1CCCC1 (stereo not given) | 11 | 4 | 12 | 0 | / | /
O=C(O)c1ccc(N/N=C/c2ccc(OC(=O)c3cccc(Cl)c3)cc2)cc1 | 53* | 43* | -1 | 80* | 85* | 6
O=C(C[C@@H]1CC[C@H](NC(=O)c2ccccn2)[C@@H](CO)O1)NCc1cccc(F)c1 | / | / | / | -10 | / | /
Cc1ccc(C(=O)Nc2cccc(C(=O)O)c2)cc1 | / | 82* | / | / | 88* | 83*
O=C(Nc1nc2ccccc2s1)c1ccc(OCC2CCCO2)cc1 (stereo not given) | 78* | 19* | 93* | 43 | 39* | 33*
COc1ccccc1C(=O)Nc1nc2cc3c(cc2s1)OCCO3 | -11 | -2 | 11 | / | / | /

Screening data deposited in PubChem BioAssay by several laboratories.
